“And” between values parts separate entries of the source, which are not always exact repeats. Identical values can stand only once. Results filed as inconclusive are left out. A call without a number means that no potency is given here. The source holds several records for some structures; these can differ, active in one and inactive in another. The source made the active and inactive calls. Unless noted, calls follow the shape of the full dose curve.
assay: qHTS assay to identify small molecule agonists of the hypoxia (HIF-1) signaling pathway (AID 1224846; active = well fitted activation curve with a large enough effect in the signal ratio in the repeat runs, not every such curve was filed as active; the % refers to the signal ratio); details: HRE-bla ME-180 cells, beta-lactamase ratio, 17 h; series mostly up to 76.8 µM; activation: at the top concentration
Procedure, shortened: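 Reporter induction in HRE-bla ME-180 cells is taken as agonism: cells sit 5 hrs after plating, receive compounds or DMSO only, incubate 17 hrs at 37C under 5% CO2, and are loaded with CCF4-AM for beta-lactamase FRET measurement.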

Compound	outcome	activation
Cc1ccc(OP(=O)(Oc2ccc(C)cc2)Oc2ccc(C)cc2)cc1	inactive	
O=S(=O)(Oc1ccc(Cl)cc1)c1ccc(Cl)cc1	inactive	
Oc1ccc(-c2ccccc2)cc1	inactive	
O=C(CCl)c1ccccc1		-0.0339% (inactive)
N#Cc1cc(Br)c(O)c(Br)c1	inactive	

assay: qHTS assay to identify small molecule agonists of H2AX - cell viability counter screen (AID 1224847); details: CHO-K1 viability, CellTiter-Glo luminescence, 3 h; series mostly up to 154 µM; activity change, negative = cytotoxicity: at the top concentration; also: nearly all actives have a fitted effect of over 30% in size; also: potency is read from the fitted curve at half-maximal effect; as to activity change, negative = cytotoxicity: top concentration of the series differs between compounds
Procedure, shortened: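 Cytotoxicity counter screen in wild-type CHO-K1 cells: a 3 hr compound treatment at 37C across 15 concentrations, followed by CellTiter-Glo luminescence to gauge viable cells.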

Compound	Potency	activity change, negative = cytotoxicity
N#CC(Br)Br	inactive	
CCN(N=O)C(N)=O	inactive	
Cc1cc(C)cc(C)c1	inactive	
Oc1c(Cl)c(Cl)c(Cl)c(Cl)c1Cl	88 µM (active)	
COP(=O)(OC)OC	inactive	
CCC(C)(C)c1ccc(O)cc1	80 µM (active)	
C1=Cc2cccc3cccc1c23	inactive	
Oc1cc(Cl)ccc1Cl	inactive	
CCN(CC)C(=O)/C(Cl)=C(\C)OP(=O)(OC)OC	inactive	
Nn1cnnc1	inactive	
O=[N+]([O-])c1cccc2ccccc12	inactive	
N#CCCCl	inactive	
C=C(C)C(=O)OCC1CO1 (stereo unspecified)	inactive	
Nc1cccnc1	inactive	
O=Cc1ccco1	inactive	
CCCCC(CC)COC(=O)Cl (stereo unspecified)	inactive	
Cc1cc(Cl)ccc1OCCCC(=O)O	inactive	

Compound	Potency	activity change, negative = cytotoxicity
N[C@@H](Cc1ccc(N(CCCl)CCCl)cc1)C(=O)O	inactive	
O=C(Nc1ccc(Br)cc1)c1cc(Br)cc(Br)c1O	28.3 µM (active) and 35.7 µM (active) and 39.1 µM (active)	
CCCCCCCCC(=O)NCc1ccc(O)c(OC)c1		1.43% [at 70.9 µM] (inactive)
c1ccc(N=Nc2ccccc2)cc1	inactive	
C#CCOS(=O)OC1CCCCC1Oc1ccc(C(C)(C)C)cc1 (stereo unspecified)	4.5 µM (active)	
C#C[C@]1(O)CC[C@H]2[C@@H]3CCC4=CC(=O)CC[C@]4(C)[C@H]3CC[C@@]21C	inactive	
Nc1ccncc1	inactive	
O=P(O)(O)CCCl	inactive	
CCN(CC)N=O	inactive	
O=P(Oc1ccccc1)(Oc1ccccc1)Oc1ccccc1	89.3 µM (active) and inactive	
CCOc1cc(C=O)ccc1O	inactive	
CC(C)Oc1cc(-n2nc(C(C)(C)C)oc2=O)c(Cl)cc1Cl		-6.62% (inactive)
COP(=S)(OC)Oc1ccc([N+](=O)[O-])cc1	inactive	
COc1ccc(C=O)cc1	inactive	
C=C(C)[C@H]1Cc2c(ccc3c2O[C@@H]2COc4cc(OC)c(OC)cc4[C@@H]2C3=O)O1	0.091 µM (active)	
c1nc[nH]n1	inactive	

assay: qHTS assay to identify small molecule antagonists of the estrogen related receptor (ERR) signaling pathway from Tox21 library (AID 1224848; active = well fitted inhibition curve with a large enough effect in the repeat runs; also: nearly all actives have a fitted effect of over 50% in size; also: potency is read from the fitted curve at half-maximal effect); details: ERR reporter cell line, luciferase antagonist mode, 18 h; series mostly up to 92.4 µM; activity, negative = inhibition: at the top concentration
Procedure, shortened: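 Quantitative high-throughput format: ERR reporter cells (2,000/well) pre-incubated 6 h, treated 18 h at 37 C with compounds in DMSO alongside positive and negative controls, then read by ONE-Glo luminescence.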

Compound	activity, negative = inhibition	Potency
COP(=O)(OC)OC	4.8% (inactive)	
CCC(C)(C)c1ccc(O)cc1		inactive
C1=Cc2cccc3cccc1c23		inactive
Cc1ccc(OP(=O)(Oc2ccc(C)cc2)Oc2ccc(C)cc2)cc1		inactive
O=[N+]([O-])c1cccc2ccccc12		inactive
O=S(=O)(Oc1ccc(Cl)cc1)c1ccc(Cl)cc1	-13.5% (inactive)	
C=C(C)C(=O)OCC1CO1 (stereo unspecified)		inactive
O=Cc1ccco1		inactive
CCCCC(CC)COC(=O)Cl (stereo unspecified)		inactive
O=C(Nc1ccc(Br)cc1)c1cc(Br)cc(Br)c1O		12.2 µM (active)
Oc1ccc(-c2ccccc2)cc1		inactive
c1ccc(N=Nc2ccccc2)cc1		inactive
C#CCOS(=O)OC1CCCCC1Oc1ccc(C(C)(C)C)cc1 (stereo unspecified)		1.37 µM (active) and 1.54 µM (active)
CCN(CC)N=O		inactive
N#Cc1cc(Br)c(O)c(Br)c1		48.5 µM (active) and 37.1 µM (active)
C=C(C)[C@H]1Cc2c(ccc3c2O[C@@H]2COc4cc(OC)c(OC)cc4[C@@H]2C3=O)O1		39.1 nM (active) and 9.7 nM (active) and 10.6 nM (active)
c1nc[nH]n1		inactive

assay: qHTS assay to identify small molecule agonists of the estrogen related receptor (ERR) signaling pathway from Tox21 library (AID 1224849); details: ERR reporter cell line, ONE-Glo luciferase, 18 h; at 42.5 µM (top of the series); also: nearly all actives have a fitted effect of over 15% in size
Procedure, shortened: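 Tox21 compounds tested for ERR agonism in an NTP reporter cell line: 18 h treatment at 37 C, then ONE-Glo luminescence.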

Compound	activity change, positive = activation
CCC(C)(C)c1ccc(O)cc1	-6.2% (inactive)
O=C(Nc1ccc(Br)cc1)c1cc(Br)cc(Br)c1O	-35.9% (inactive)
C=C(C)[C@H]1Cc2c(ccc3c2O[C@@H]2COc4cc(OC)c(OC)cc4[C@@H]2C3=O)O1	-51.1% (inactive)

same assay, conditions: ERR reporter cell line, ONE-Glo luciferase, 18 h; at 92.4 µM (top of the series)

Compound	activity change, positive = activation
COP(=O)(OC)OC	-30.8% (inactive) and 3.29% (inactive)
CCC(C)(C)c1ccc(O)cc1	-16.7% (inactive) and -1.98% (inactive)
C1=Cc2cccc3cccc1c23	-16.5% (inactive) and -13.1% (inactive)
Cc1ccc(OP(=O)(Oc2ccc(C)cc2)Oc2ccc(C)cc2)cc1	-19.4% (inactive) and -4.77% (inactive)
O=[N+]([O-])c1cccc2ccccc12	-1.67% (inactive) and -0.342% (inactive)
O=S(=O)(Oc1ccc(Cl)cc1)c1ccc(Cl)cc1	-19.6% (inactive) and -8.56% (inactive)
C=C(C)C(=O)OCC1CO1 (stereo unspecified)	-2.17% (inactive) and 2.32% (inactive)
O=Cc1ccco1	0.408% (inactive) and 7.35% (inactive)
CCCCC(CC)COC(=O)Cl (stereo unspecified)	0.183% (inactive) and -0.549% (inactive)
O=C(Nc1ccc(Br)cc1)c1cc(Br)cc(Br)c1O	-31.1% (inactive) and -48% (inactive)
Oc1ccc(-c2ccccc2)cc1	1.81% (inactive)
c1ccc(N=Nc2ccccc2)cc1	2.72% (inactive) and 1.53% (inactive)
C#CCOS(=O)OC1CCCCC1Oc1ccc(C(C)(C)C)cc1 (stereo unspecified)	-66% (inactive) and -59.3% (inactive)
CCN(CC)N=O	0.678% (inactive)
O=P(Oc1ccccc1)(Oc1ccccc1)Oc1ccccc1	-19.4% (inactive) and -25.7% (inactive)
N#Cc1cc(Br)c(O)c(Br)c1	-51.5% (inactive) and -34.9% (inactive)
C=C(C)[C@H]1Cc2c(ccc3c2O[C@@H]2COc4cc(OC)c(OC)cc4[C@@H]2C3=O)O1	-64.6% (inactive) and -64.1% (inactive)
c1nc[nH]n1	1.27% (inactive) and 6.15% (inactive)

Reference: PubChem BioAssay (Tox21)
